Measured values published in PubChem BioAssay (NCI).
This is part of a sample that, as a whole, favours compounds with a hit. Of some 83,000 tested, about 20% had one in any assay.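 Method: cells in 96-well plates; compound added at one concentration; 48 h incubation; percent growth measured; values under 10 scored active.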 A number with no mark means an inactive call. Activity calls are given as the source filed them.

Experiments:
Assay in all cases: NCI-60 one-dose screen, 48 h (100 = growth as untreated, 0 = no growth, -100 = all killed)
Details in all cases: 10 µM unless noted
NCI-H23 lung = test system: NCI-H23 lung
NCI-H226 lung = test system: NCI-H226 lung
NCI-H322M lung = test system: NCI-H322M lung
HOP-62 NSCLC = test system: HOP-62 NSCLC
NCI-H460 lung = test system: NCI-H460 lung
HOP-92 NSCLC = test system: HOP-92 NSCLC
NCI-H522 lung = test system: NCI-H522 lung
A549/ATCC NSCLC = test system: A549/ATCC NSCLC
786-0 renal = test system: 786-0 renal
DU-145 prostate = test system: DU-145 prostate
K-562 leukemia = test system: K-562 leukemia
MALME-3M melanoma = test system: MALME-3M melanoma
MDA-MB-231 breast = test system: MDA-MB-231 breast
RXF 393 renal = test system: RXF 393 renal
SF-268 CNS = test system: SF-268 CNS
SF-295 CNS = test system: SF-295 CNS
SF-539 CNS = test system: SF-539 CNS
UACC-257 melanoma = test system: UACC-257 melanoma
M14 melanoma = test system: M14 melanoma

Compound | growth (NCI-H23 lung) | growth (NCI-H226 lung) | growth (NCI-H322M lung) | growth (HOP-62 NSCLC) | growth (NCI-H460 lung) | growth (HOP-92 NSCLC) | growth (NCI-H522 lung) | growth (A549/ATCC NSCLC) | growth (786-0 renal) | growth (DU-145 prostate) | growth (K-562 leukemia) | growth (MALME-3M melanoma) | growth (MDA-MB-231 breast) | growth (RXF 393 renal) | growth (SF-268 CNS) | growth (SF-295 CNS) | growth (SF-539 CNS) | growth (UACC-257 melanoma) | growth (M14 melanoma)
COc1ccc(/C=N/NC(=O)Cn2c(-c3ccc(S(C)(=O)=O)cc3)nc3cc(Cl)ccc32)cc1 | 29.9% | 57.1% | 51.4% | 30.5% | 7.74% (active) | 49.3% | 2.78% (active) | 17.4% | 39.2% | 14.2% | 6.93% (active) | 65.8% | 12.9% | 14.9% | 45.2% | 13.4% | -14.1% (active) | 64.4% | 13.5%
COc1cc2c(cc1OC)-c1ccc3cc4c(cc3c1N(CCN1CCCC1)C2)OCO4 | 10.9% | -3.34% (active) | 5.86% (active) | -18.1% (active) | -19.4% (active) | 22.8% | -39.7% (active) | 5.78% (active) | -32% (active) | 11.5% | -3.86% (active) | 51.4% | -38.6% (active) | -3.76% (active) | 20.1% | 4.42% (active) | 4.16% (active) | 44.2% | 17.4%
CCN(CC)CC(O)CNc1c2ccc(Cl)cc2nc2ccc(OC)cc12 (centres undefined) | -39.1% (active) | 46.7% | -27.1% (active) | -47.1% (active) | 0.742% (active) | -13.9% (active) | -65.7% (active) | -72.9% (active) | -16.1% (active) | -26.4% (active) | -10.3% (active) | -98.4% (active) | -33.4% (active) | -80.8% (active) | 14.8% | 10.8% | -61.3% (active) | -87% (active) | -94.2% (active)
CSc1nc2sc3cc(Cl)ccc3n2c(=N)c1C#N | 82.2% | 57% | 107% | 119% | 92.7% | 77% | 94.3% | 62.3% | 47.6% | 96.1% | 110% | 40.1% | 72.8% | -0.36% (active) | 47.3% | 26.1% | 70.2% | 45.7% | 82.4%
O=C(c1ccccc1)c1ccc(N2C(=O)C3C4c5ccccc5C(/C=C/C(=O)c5ccccn5)(c5ccccc54)C3C2=O)cc1 (centres undefined) | 14.2% | 12.7% | 74.9% | 24.3% | 6.4% (active) | 55.6% | 30.6% | 44.3% | 2.11% (active) | 21.4% | 15.9% | -18.2% (active) | -8.96% (active) | -48.5% (active) | 43.4% | 10.8% | -10.9% (active) | 43.6% | 21.3%
COc1ccc(Oc2nc(Nc3ccc(N4CCOCC4)nc3)ncc2NC(=O)c2cc(OC)cc(OC)c2)cc1 | 97.9% | 65% | 88% | 82.6% | 82.3% | 82.8% | 52.1% | 84.6% | 67.4% | 89.6% | 49.8% | 107% | 81.9% | 58.6% | 82.2% | 83.7% | 78.2% | 89.7% | 72.8%
CCNCCNc1cc(-c2ccc(C(F)(F)F)cc2)c(C#N)c2nc3cc(Cl)c(Cl)cc3n12 | -76.6% (active) | 99.8% | -95.4% (active) | -82.4% (active) | -71.6% (active) | -83.5% (active) | -73.3% (active) | -88.4% (active) | -78% (active) | -93% (active) | -63.7% (active) | -77.9% (active) | -73.2% (active) | -96.3% (active) | -76.3% (active) | -91.2% (active) | -92.9% (active) | -85.4% (active) | -81.5% (active)
NC(=O)c1c(NC(=O)c2ccc(C(F)(F)F)cc2Cl)sc2c1CCC(=O)C2 | -7.98% (active) | -22.6% (active) | 14% | 1.14% (active) | 0.92% (active) | -61.7% (active) | -25.6% (active) | 9.42% (active) | 17.1% | 18.9% | -11.7% (active) | -24.7% (active) | -55.3% (active) | -39% (active) | -2.06% (active) | -27.2% (active) | -84.8% (active) | -22.4% (active) | -30.1% (active)
Cc1cnc(Nc2ccc(N3CCN(C)CC3)cc2)nc1Nc1ccc(Cl)c(NS(=O)(=O)C(C)(C)C)c1 | 18.9% | 7.11% (active) | 37.2% | 14.1% | 20.5% | -27.8% (active) | -28.8% (active) | -26.1% (active) | -30.4% (active) | 13.4% | 7.56% (active) | 19.3% | 4.33% (active) | -78.2% (active) | 15.7% | 26.1% | -36.4% (active) | 5.3% (active) | 8.84% (active)
C=C1C(=O)O[C@H]2[C@H]1CC/C(COC(=O)/C=C/C(=O)NCc1ccc(Cn3c(=O)sn(-c4ccccc4)c3=O)cc1)=C\CC[C@@]1(C)O[C@@H]21 | 49.7% | 14.5% | 89.9% | 85.5% | 91.9% | -53.7% (active) | -80.1% (active) | 80.2% | -19.1% (active) | 8.63% (active) | -0.361% (active) | -57.8% (active) | -39.9% (active) | -86.6% (active) | -6.21% (active) | 100% | -39.1% (active) | -11.4% (active) | -36% (active)
Cc1cc(N(CCCNc2ccnc3cc(Cl)ccc23)Cc2ccccn2)nc(N2CCCC2)n1 | 78.3% | 89.6% | 75.9% | 68.4% | 66.4% | 59.7% | 88% | 70.8% | 73.5% | 91.2% | 9.27% (active) | 70.9% | 56.2% | 54.9% | 67.3% | 75.5% | 52.3% | 81.6% | 93.7%
CCN(CC)CC(=O)Nc1cccc(C(=O)OC(C)C)c1 | 92.1% | 96.5% | 96.8% | 92.2% | 112% | 82% | 66.3% | 93.7% | 79.8% | 109% | 102% | 99.5% | 112% | 112% | 105% | 95% | 100% | 106% | 79.6%
C=C1c2c(C)nn(-c3ccc(S(N)(=O)=O)cc3)c2N(C)C23CC1C1(C)c4c(C)nn(-c5ccc(S(N)(=O)=O)cc5)c4N(C)C(C)(CC12)C3 (centres undefined) | 51.4% | 40.7% | 75.7% | 48.2% | 12.4% | 50.1% | 44% | 17.6% | 41.9% | 43.6% | 29.9% | 61.6% | 39.6% | 33.3% | 42.2% | 30.1% | 57.1% | 49% | 20.6%
Cn1c(NCCc2ccc(O)c(O)c2)nc2c1c(=O)n(Cc1ccc(Cl)cc1)c(=O)n2C | 79.1% | 84.5% | 77.2% | 88.5% | 96.9% | 47.1% | -10.7% (active) | 104% | 92.1% | 87.3% | 77.1% | 82.3% | 52.3% | 73.2% | 72.4% | 103% | 82.7% | 117% | 78.8%
CN1CCN(C(=O)[C@@]2(C)CC[C@]3(C)CC[C@]4(C)C(=CC[C@@H]5[C@@]6(C)C/C(=C/c7ccncc7)C(=O)C(C)(C)[C@@H]6CC[C@]54C)[C@@H]3C2)CC1 | 59.3% | 88.6% | 79.7% | 68.4% | 24.4% | 34.3% | 69% | 45.9% | 58.4% | 76.1% | 7.71% (active) | 42.3% | 69.4% | 46.3% | 67.9% | 63.6% | 57.7% | 40.8% | 49.8%
CNC(=O)NCC1OC(n2cnc3c(NC(=O)Nc4ccccc4)ncnc32)C2OC(C)(C)OC12 (centres undefined) | 87.3% | 109% | 101% | 99.3% | 101% | 14.4% | 103% | 103% | 105% | 93.7% | 90.4% | 75.7% | 107% | 96.6% | 91.3% | 119% | 83.9% | 107% | 88.8%
